Reference: PubChem BioAssay (NCATS)
Results filed as inconclusive are left out. Active and inactive are the calls of the source. Calls come from the whole dose curve; as a rule, active = well fitted curve in the direction sought with a large enough effect; inconclusive = small, poorly fitted or top-dose-only effect, or another doubt; inactive = no such curve, though single readings can be large; an effect the other way counts as inactive or inconclusive.

Experiments:
HACAT = assay: qHTS assay to identify novel small-molecules to repurpose for Merkel cell carcinoma treatment (AID 1296009); conditions: MCC and control cell lines, CellTiter-Glo viability, 72 h; at 44.8 µM (top of the series) unless noted; note: nearly all actives have a fitted effect of over 60% in size
Summary of the method: (§1)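 Luminescence from CellTiter-Glo, read 10 min after addition at room temperature, reported viability following a 72 hr, 37 degree celsius treatment with NPC or MIPE compounds in titration; values normalized to plate controls.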

HEK293T = assay: as above; conditions: MCC and control cell lines, CellTiter-Glo viability, 72 h; series mostly up to 44.8 µM
Summary of the method: as §1

NIH3T3 = assay: as above; conditions: MCC and control cell lines, CellTiter-Glo viability, 72 h; at 44.8 µM (top of the series) unless noted
Summary of the method: as §1

C33A = assay: Primary qHTS to identify gynecologic anti-cancer compounds using libraries of approved drugs and bioactive compounds (AID 1345084); conditions: Gynecologic cancer cell panel viability, ATPlite luminescence, 48 h; series mostly up to 57.5 µM; note: % is set by controls: 0 for no effect and ±100 for the full control effect; nearly all actives have a fitted effect of over 55% in size
Summary of the method: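 48 h compound exposure at 37 C, 5% CO2; five-point qHTS. ATPlite luminescence readout of cell ATP.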

NS(=O)(=O)NCCNc1nonc1C(=Nc1ccc(F)c(Br)c1)NO
inactive: outcome (HACAT) | Potency (HEK293T) | outcome (NIH3T3) | Potency (C33A)

COc1cccc(-c2ccc([C@@H](Oc3cc(-c4ccc(C[C@H](N)C(=O)O)cc4)nc(N)n3)C(F)(F)F)cc2)c1
inactive: outcome (HACAT) | Potency (HEK293T) | outcome (NIH3T3) | Potency (C33A)

C=C1CC[C@H]2[C@@H](/C=C(\C)C(=O)[C@@]3(OC(C)=O)C[C@H](C)[C@H](OC(C)=O)[C@@H]3[C@H]1OC(C)=O)C2(C)C
inactive: outcome (HACAT) inactive [at 17.4 µM] | Potency (HEK293T) | outcome (NIH3T3) inactive [at 17.4 µM] | Potency (C33A)

CC1[C@@H](O)[C@@H](O)C2[C@]3(C)C(C[C@H]4OC(=O)[C@H](O)[C@]1(O)[C@@]24C)C(C)(O)C[C@H](O)[C@H]3O (some centres not stated)
inactive: outcome (HACAT) inactive [at 17.4 µM] | Potency (HEK293T) | outcome (NIH3T3) inactive [at 17.4 µM] | Potency (C33A)

COC(=O)C1=COC(OC2OC(CO)C(O)C(O)C2O)C2C1CC(OC(=O)C(O)CC(=O)O)C2C (configuration not stated)
inactive: outcome (HACAT) inactive [at 17.4 µM] | Potency (HEK293T) | outcome (NIH3T3) inactive [at 17.4 µM] | Potency (C33A)

C=C1CC[C@H]2[C@@](C)(CCC(O)[C@@]2(C)CO)[C@@H]1C/C=C(/C(=O)O)C(O)CO (some centres not stated)
inactive: outcome (HACAT) | Potency (HEK293T) | outcome (NIH3T3) | Potency (C33A)

O=C(O[C@H]1[C@@H]2C=CO[C@@H](O[C@@H]3O[C@H](CO)[C@@H](O)[C@H](O)[C@H]3O)[C@@H]2[C@@]2(CO)O[C@@H]12)c1ccc(O)cc1
inactive: outcome (HACAT) inactive [at 17.4 µM] | Potency (HEK293T) | outcome (NIH3T3) inactive [at 17.4 µM] | Potency (C33A)

CC1(C)CC(=O)N(CCCCN2CCN(c3ncccn3)CC2)C(=O)C1
inactive: outcome (HACAT) | Potency (HEK293T) | outcome (NIH3T3) | Potency (C33A)

COc1ccc([C@H]2Cc3cccc(O)c3C(=O)O2)cc1
inactive: outcome (HACAT) | Potency (HEK293T) | outcome (NIH3T3) | Potency (C33A)

Clc1ccc2c(c1)C1=NCCN1c1c(-c3noc(C4CC4)n3)ncn1-2
inactive: outcome (HACAT) | Potency (HEK293T) | outcome (NIH3T3) | Potency (C33A)

CC(C)=CC/C=C(/C)[C@H]1CC[C@]2(C)[C@@H]1[C@H](O)CC1[C@@]3(C)CC[C@H](O)C(C)(C)[C@@H]3[C@@H](O[C@@H]3O[C@H](CO)[C@@H](O)[C@H](O)[C@H]3O[C@@H]3O[C@@H](C)[C@H](O)[C@@H](O)[C@H]3O)C[C@]12C (some centres not stated)
inactive: outcome (HACAT) inactive [at 17.4 µM] | Potency (HEK293T) | outcome (NIH3T3) inactive [at 17.4 µM] | Potency (C33A)

COc1cc(/C=C/CO)ccc1O[C@@H]1O[C@H](CO)[C@@H](O)[C@H](O)[C@H]1O
inactive: outcome (HACAT) | Potency (HEK293T) | outcome (NIH3T3) | Potency (C33A)

O=C(/C=C/c1ccc(O)cc1)OC[C@]12O[C@H]1[C@@H](O)[C@@H]1C=CO[C@@H](O[C@@H]3O[C@H](CO)[C@@H](O)[C@H](O)[C@H]3O)[C@@H]12
inactive: outcome (HACAT) inactive [at 17.4 µM] | Potency (HEK293T) | outcome (NIH3T3) inactive [at 17.4 µM] | Potency (C33A)

CC(=O)N(O)CCCCCN1C(=O)CCC1=O
inactive: outcome (HACAT) | Potency (HEK293T) | outcome (NIH3T3) | Potency (C33A)

CC1OC(OC2C(O)C(C(=O)O)OC(OC3CCC4(C)C(CCC5(C)C4C=CC4=C6CC(C)(C)CC(O)C6(C)CCC45C)C3(C)C)C2OC2OCC(O)C(O)C2O)C(O)C(O)C1O (configuration not stated)
inactive: outcome (HACAT) inactive [at 9.27 µM] | outcome (HEK293T) inactive [at 9.27 µM] | outcome (NIH3T3) inactive [at 9.27 µM] | activity change, negative = cytotoxicity (C33A) 25.5% [at 11.6 µM]

COc1cc(C[C@H]2COC(=O)[C@@H]2Cc2ccc(O)c(OC)c2)ccc1O
inactive: outcome (HACAT) | Potency (HEK293T) | outcome (NIH3T3) | Potency (C33A)

CC(=O)NC(CCC(=O)O)C(=O)NCCc1ccc(O)cc1 (configuration not stated)
inactive: outcome (HACAT) | Potency (HEK293T) | outcome (NIH3T3) | Potency (C33A)

CC[C@@H](c1ccc(F)c(F)c1)n1c(C(=O)OC)c(-c2ccno2)[nH]c1=S
inactive: outcome (HACAT) | Potency (HEK293T) | outcome (NIH3T3) | Potency (C33A)

COc1ccc2cc(OCC3(C(=O)O)CN(C(=O)c4ccc(F)cc4)C3)ccc2c1
inactive: outcome (HACAT) | Potency (HEK293T) | outcome (NIH3T3) | Potency (C33A)

CN(C)c1cccc(-c2c3c(=O)n(-c4ccccc4Cl)[nH]c3cc(=O)n2C)c1
inactive: outcome (HACAT) | Potency (HEK293T) | outcome (NIH3T3) | Potency (C33A)

COc1ccccc1[C@@H]1C2=C(CC(C)(C)CC2=O)Nc2n[nH]c(C(F)(F)F)c21
inactive: outcome (HACAT) | Potency (HEK293T) | outcome (NIH3T3) | Potency (C33A)

Cc1ncc([N+](=O)[O-])n1CC(O)CN1CCOCC1 (configuration not stated)
inactive: outcome (HACAT) | Potency (HEK293T) | outcome (NIH3T3) | Potency (C33A)

CC(=O)[C@@H]1CC[C@]2(C(=O)O)CC[C@]3(C)C(CCC4[C@@]5(C)CC[C@H](O)C(C)(C)C5CC[C@]43C)C12 (some centres not stated)
inactive: outcome (HACAT) inactive [at 17.4 µM] | Potency (HEK293T) | outcome (NIH3T3) inactive [at 17.4 µM] | Potency (C33A)
